# Laboratory results taken from PubChem BioAssay AID576 (NMMLSC, 2007).
# Among all 24,000 compounds or so, about 150 (0.62%) were called active. This is one part of a sample in which actives are shown more often than they occur. Values without a mark were called inactive.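 The calls were made as follows: active = fluorescence ratio above 2.44, which is 1 plus 3 SD of all ratios; inconclusive = signal too bright to measure linearly, ratio around 10 or more; inactive = fluorescence ratio below 2.44.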
# Test: compound autofluorescence on Jurkat cells, primary screen, artefact control for VLA-4 allosteric ligand project, cell-based, flow cytometry (AID 576);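 also: green fluorescence of cells measured with 488 nm excitation and 530 nm emission; tested at 10 µM compound in the well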
# Settings: active compounds read high, 1 = vehicle-only cell background
row,Structure (SMILES),fluorescence ratio
1,Cc1ccc(C)c(N2CCN(C(=O)CCc3nc4ccccc4[nH]3)CC2)c1,1.04
2,CCC(C)NC(=O)C1CCC(=O)N1Cc1ccc(C)cc1 (configuration not stated),0.99
3,COc1ccc(C(CC(=O)O)NC(=O)Cc2ccccc2)cc1 (configuration not stated),0.92
4,COc1cccc(NC(=O)C2CCCN2C(=O)OCc2ccccc2)c1 (configuration not stated),1.04
5,C=CCNC(=O)CSc1nc2sc(C)c(C)c2c(=O)[nH]1,1.07
6,CCOc1ccc(N(CC(=O)NCc2ccc(OC)cc2)S(=O)(=O)c2c(C)noc2C)cc1,0.82
7,Cc1ccc(NC(=O)C2CCCN(S(=O)(=O)c3c(C)noc3C)C2)c(C)c1 (configuration not stated),1.07
8,COCCCNC(=O)CCc1nc2cccnc2n1Cc1ccc(OC)cc1,1.04
9,CC(=O)c1c(C)c[nH]c1C,1.09
10,O=S(=O)(O)CCN1CCOCC1,1.09
11,CCCCn1c(CN2CCN(CCO)CC2)nc2ccccc21,1.04
12,CCOC(=O)N1CCN(CC(=O)c2ccc3c(c2)CCN3)CC1,0.99
13,COc1ccc(C2CC(c3ccccc3)Nc3ncnn32)cc1 (configuration not stated),1.19
14,COC(=O)Cn1cc(C(=O)c2cccs2)c2ccccc21,0.93
15,O=C(CN1CCN(c2ccccc2F)CC1)c1ccc2c(c1)OCO2,1.02
16,CC(=O)Nc1ccc(S(=O)(=O)Nc2nc3n(n2)C(c2ccccc2)CC(=O)N3)cc1 (configuration not stated),1.06
17,COc1ccc(C2CC(c3ccc(Cl)cc3Cl)Nc3nc(N)nn32)cc1OC (configuration not stated),1.06
18,CCCNC(=O)C1CC(=O)N(c2ccc(OCC(=O)Nc3cccc(C)c3C)cc2)C1 (configuration not stated),1.03
19,Cc1oc(C)c(C(=O)NCCCC(=O)O)c1C(=O)NCCCC(=O)O,1.08
20,c1cc(-c2nn[nH]n2)ccc1CN1CCCCC1,1.02
21,CCOC(=O)C1CCCN(C(=O)c2sc3nc(C)nc(N4CCOCC4)c3c2C)C1 (configuration not stated),1.03

row,Structure (SMILES),fluorescence ratio
1,O=C(CCn1c(=O)oc2ccccc21)Nc1ccon1,1.03
2,COc1cccc(-c2nc3n(n2)C(c2ccccc2Cl)C(C(N)=O)=C(C)N3)c1 (configuration not stated),1.01
3,Cc1ccc(S(=O)(=O)NCCN2CCOCC2)cc1C,1.05
4,CS(=O)(=O)c1ccc2nc(NC(=O)C3C4C=CC(C4)C3C(=O)O)sc2c1 (configuration not stated),1.05
5,CCCS(=O)(=O)C(=C1Nc2ccccc2N1)S(=O)(=O)CCC,1.04
6,CCOC(=O)C1CCN(C(=O)C2CCN(S(=O)(=O)N3CCCC3)CC2)CC1,0.96
7,CC(Sc1sc(=S)sc1SC(C)C(=O)O)C(=O)O (configuration not stated),0.93
8,Cc1ccc(-n2nc3c(c2NC(=O)c2ccc4c(c2)OCO4)CSC3)c(C)c1,0.97
9,CCOC(=O)N1CCN(S(=O)(=O)c2cc3c(cc2C)NC(=O)CO3)CC1,1.09
10,Cn1c(=O)n(C)c2cc(CNc3ccc(N4CCOCC4)c(C(=O)O)c3)ccc21,0.99
11,COc1ccccc1-n1cnc2cc(C(=O)NCC3CCCO3)ccc21 (configuration not stated),1.03
12,CCOc1ccccc1NC(=O)C1CCN(S(=O)(=O)c2c(C)nn(C)c2C)CC1,1.02
13,CCc1ccc(NC(=O)CSc2nc3ccccc3c(=O)n2CCN2CCOCC2)cc1,1.15
14,CCN1C(=O)/C(=C2/Sc3ccccc3N2CCCS(=O)(=O)O)SC1=S,1
15,O=C(CN1CCN(CC(=O)Nc2ccc3c(c2)OCO3)CC1)Nc1ccc(F)cc1,0.97
16,COCCN1Cc2cccc(C(=O)Nc3ccccc3OC)c2C1=O,1.02
17,O=C(O)C1CCN(S(=O)(=O)N2CCOCC2)CC1,1
18,Nc1nonc1-c1nc2ccccc2n1CCC(=O)O,1.57
19,COCCn1c(-c2ccc(OC)c(OC)c2)nc2ccccc21,1.05
20,Cc1cccc(NC(=O)C2CCN(S(=O)(=O)c3cccc4cccnc34)CC2)c1,1.03
21,O=C(Nc1cccnc1)c1ccc2c(c1)OCO2,1.06

row,Structure (SMILES),fluorescence ratio
1,COCc1[nH]nc2c1C(C1C=CCCC1)C(C#N)=C(N)O2 (configuration not stated),1.09
2,CCOC(=O)N1CCC(NC(=O)COc2cc(=O)n(C)c3ccccc23)CC1,0.98
3,O=C(Nc1ccccc1C(=O)N1CCOCC1)C1CCC(=O)N1C1CCCC1 (configuration not stated),1.04
4,COc1ccc(OC)c(C(=O)c2ccc(C(=O)O)cc2)c1,0.99
5,O=C(O)CSCNC(=O)CC12CC3CC(CC(C3)C1)C2,0.77
6,Cc1cc(NC(=O)CSCc2nc(-c3cccc(Cl)c3)oc2C)no1,1.07
7,CCOC(=O)c1ccc(NC(=O)Cn2nnc(-c3ccc(C)cc3)n2)cc1,1.04
8,CCOC(=O)CSc1nnc(CNC(=O)c2ccco2)n1-c1ccc(F)cc1,1
9,COC(=O)C1=C(C)OC(N)=C(C#N)C1c1cc(OC)ccc1OC (configuration not stated),1.05
10,O=C(CN1CCOCC1)Nc1c2c(nc3c1CCC3)CCC2,0.96
11,CCC(=O)N1CCc2cc(S(=O)(=O)NC(C(=O)N3CCc4ccccc4C3)C(C)C)ccc21 (configuration not stated),0.97
12,O=C(CC1Oc2ccccc2NC1=O)NCCCN1CCN(Cc2ccccc2)CC1 (configuration not stated),1.05
13,O=C(CN1CCOc2ccccc21)N1CCC(Cc2ccccc2)CC1,1.07
14,COCCNC(=O)CN1C(=O)CSc2ncccc21,1.05
15,CCCOc1ccc(C2c3c(oc4cc(C)c(C)cc4c3=O)C(=O)N2CCCN2CCOCC2)cc1 (configuration not stated),0.94
16,COc1cc2c(cc1OC)C(c1ccc(C)o1)CC(=O)N2 (configuration not stated),1
17,O=C(NCc1ccc2c(c1)OCO2)c1cc2c(s1)CS(=O)(=O)C2,1.08
18,COCCn1c(=O)[nH]c2cc(C(=O)NCc3cccnc3)ccc2c1=O,1.03
19,CCCOc1ccc(-c2nc(N)n[nH]2)cc1,1.01
20,COc1cc(-n2c(C)nc3cc(C(=O)NCc4ccco4)ccc32)cc(OC)c1OC,1.05
